High-throughput results (PubChem)
BJeLR viability: kills HRASV12-expressing BJeLR cells | BJeLR (HRASV12) viability, CellTiter-Glo ATP luminescence, 48 h | inhibition, % (no concentration beside the values) | 300,000 compounds, 0.17% hits | AID 1554; in the data active means inhibition above about 50%
PrPC TRFRET: inhibitors of human cell surface prion protein PrPC | P04156 | inhibition, % at 13.8 µM | AID 720596 | 370,000 compounds, 0.43% hits | TR-FRET read-out; in the data active means inhibition above about 24%; further: 0% = median of the test wells and 100% = reference compound wells
PfHsp40 yeast: compounds rescuing yeast from Plasmodium falciparum HSP40 toxicity; growth rescue, % at 12.5 µM; 340,000 compounds, 0.68% hits; S. cerevisiae expressing PfHsp40, growth rescue, ATP luminescence; in the data active means growth rescue above about 28%, passing the limit was not always enough;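 further: yeast W303a lacking pdr1 and pdr3 grown in galactose medium; growth measured after three days at 30 °C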
SSB-PriA inh: K. pneumoniae PriA-SSBct interaction inhibition; AID 1272365; AlphaScreen SSBct-PriA binding, biotinylated peptide; inhibition, % at 33 µM; 430,000 compounds, 0.6% hits; in the data active means inhibition mostly above about 37%, no sharp cut-off; inactive means mostly below about 20%;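 further: plate controls were negative control peptide for no effect and reference peptide for full effect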
PrP UTR inh: inhibition of PrP 5' UTR reporter expression; cell-based PrP 5' UTR mRNA reporter, plate reader; inhibition, % (test concentration not listed); 340,000 compounds, 0.35% hits; AID 488862; in the data active means inhibition above about 52%; further: 0 = median of the neutral control wells
Yp Topo-I inh: inhibitors of Yersinia pestis topoisomerase I | Y. pestis Topo-I cleavage product accumulation, plate reader | activity, % at 10 µM | 360,000 compounds, 0.064% hits | AID 504884; in the data active means activity above about 50%, passing the limit was not always enough
The depositor's hits bear a star. Compounds with a hit are over-represented: about 1.7% of the library has one in this group of screens.

For Cc1ccc(-n2ncc3c2CC(C)(C)CC3NC(=O)c2c(C)noc2C)cc1 (stereo not drawn) the results were BJeLR viability 3, PrPC TRFRET 1, PfHsp40 yeast 91*, PrP UTR inh -5 and Yp Topo-I inh 18.
Screening N#C/C(=C\c1cn(Cc2ccccc2F)c2ccccc12)C(=O)NCc1ccco1 returned BJeLR viability -8, PrPC TRFRET 9, PfHsp40 yeast 0, SSB-PriA inh -3, PrP UTR inh -16 and Yp Topo-I inh 83*.
`COc1ccc2c(c1)OC[C@H]1[C@H]2N2C(=O)c3cc(C)ccc3NC(=O)[C@@]2(C)[C@H]1c1ccccc1` gave PfHsp40 yeast 297*, SSB-PriA inh 14, PrP UTR inh -20 and Yp Topo-I inh 16.
Screening COC(=O)c1ccc(S(=O)(=O)NCCn2nc(-c3cccs3)cc2C2CC2)cc1 returned SSB-PriA inh 6.
Screening COc1ccc(NC(=O)NS(=O)(=O)c2ccc(C)cc2)c(OC)c1 returned BJeLR viability 0, PrPC TRFRET -8, PfHsp40 yeast 2, SSB-PriA inh 53*, PrP UTR inh -24 and Yp Topo-I inh -5.
Cc1csc(NC(=O)Cn2c(-c3ccncc3)nc3ccccc32)n1 was read as SSB-PriA inh 17.
COc1ccccc1N(CC(=O)NCCSc1ccccc1)S(C)(=O)=O was read as BJeLR viability 1, PrPC TRFRET 4, PfHsp40 yeast -1, SSB-PriA inh -26, PrP UTR inh -6 and Yp Topo-I inh 4.
`CC[C@@]1(O)C(=O)OCc2c1cc1n(c2=O)Cc2cc3c(CN(C)C)c(O)ccc3nc2-1` gave BJeLR viability 85*, PrPC TRFRET -2, PfHsp40 yeast 1, SSB-PriA inh 9, PrP UTR inh 44 and Yp Topo-I inh 0.
COc1c(C)cnc(Cn2cc(-c3nc(-c4ccccc4Cl)no3)ccc2=O)c1C was read as SSB-PriA inh -15.
Screening COc1ccc(NC(=O)CSc2nnc(-c3ccccn3)n2N)cc1 returned BJeLR viability 10, PrPC TRFRET -1, PfHsp40 yeast 1, SSB-PriA inh 59*, PrP UTR inh -28 and Yp Topo-I inh 5.
`CCCN1CCCc2cc(CCNS(=O)(=O)Cc3cccc(Cl)c3)ccc21` gave SSB-PriA inh 55*.
O=C(/C=C/c1ccccc1Cl)Nc1nnc(C2CCCO2)o1 (stereo not drawn) was read as SSB-PriA inh 7.
Screening O=[N+]([O-])c1cc(Cc2ccccc2)cc(C=Nc2ccc(N3CCOCC3)cc2)c1O returned BJeLR viability -5, PfHsp40 yeast 274*, SSB-PriA inh 0, PrP UTR inh -15 and Yp Topo-I inh -3.
`CN1CCN(C(=O)CSc2cccc3cccnc23)CC1` gave SSB-PriA inh 69.
Cc1cc(CNC(=O)C(=O)NCCc2ccccc2)c(C)o1 was read as SSB-PriA inh 3.
For CCCCN(C)S(=O)(=O)c1cc(Br)cc2c1N(C(=O)C1CC1)CC2 the results were BJeLR viability 2, PfHsp40 yeast 132*, SSB-PriA inh 3, PrP UTR inh -9 and Yp Topo-I inh -7.
For Cc1cccc(C)c1NC(=O)COC(=O)c1ccc([N+](=O)[O-])o1 the results were BJeLR viability 3, PrPC TRFRET -20, PfHsp40 yeast 32*, SSB-PriA inh -10, PrP UTR inh -16 and Yp Topo-I inh -5.
O=C(NCCn1ccn2nc(-c3cccs3)cc12)c1ccc2nsnc2c1 was read as SSB-PriA inh 1.
Screening S=C1SCN(Cc2cccnc2)CN1Cc1cccnc1 returned BJeLR viability 46, PrPC TRFRET -5, PfHsp40 yeast 309*, SSB-PriA inh -8, PrP UTR inh -8 and Yp Topo-I inh -2.
C[C@@H]1CCCCCCCCC(=O)OCCN(C(=O)OC(C)(C)C)[C@H](C)CCCCCCCCC(=O)OCCN1C(=O)OC(C)(C)C was read as PrPC TRFRET 0, PfHsp40 yeast 0, SSB-PriA inh 1, PrP UTR inh -20 and Yp Topo-I inh 2.
`CCc1ccc(-c2cc(C(=O)N3N=C(C(F)F)CC3(O)C(F)F)c3ccccc3n2)cc1` (stereo not drawn) gave BJeLR viability -3, PrPC TRFRET 10, PfHsp40 yeast 174*, SSB-PriA inh 0, PrP UTR inh -42 and Yp Topo-I inh -4.
Screening CCN(CC)c1ccc(C=NNC(=O)CN2CCCc3ccccc32)cc1 returned SSB-PriA inh 50*.
`O=C(Cn1c(=O)n(Cc2ccccc2)c(=O)c2ncccc21)NC[C@H]1CCCO1` gave SSB-PriA inh -12.
O=C(NCCCn1ccnc1)C(=O)Nc1ccc2c(c1)N(S(=O)(=O)c1cccs1)CCC2 was read as SSB-PriA inh 51*.
Screening CCCc1cc(C(=O)NNC(=S)NCC2CCCO2)cs1 (stereo not drawn) returned BJeLR viability 3, PrPC TRFRET -1, PfHsp40 yeast 69*, SSB-PriA inh -1, PrP UTR inh -13 and Yp Topo-I inh -1.
Screening COc1ccccc1OCC#N returned SSB-PriA inh -14.
For CCN(CC)c1ccc(Nc2nc(Cl)ncc2Br)cc1 the results were BJeLR viability -4, PrPC TRFRET 6, PfHsp40 yeast -1, SSB-PriA inh 41* and Yp Topo-I inh 0.
For N#Cc1ccc(OC2CCN(C(=O)Nc3ccc(C(F)(F)F)cc3)CC2)nc1 the results were SSB-PriA inh 2.
Screening O=C(Nc1ccc(F)c(F)c1)N1CCN(c2ccc3nncn3n2)CC1 returned SSB-PriA inh -11.
C=C(C=O)C[C@@H]1C[C@H](O)C2OC3C[C@]4(C)OC5/C=C\CC6OC7C(CC=CCC6OC5CCCC4OC3CC2O1)OC1CC2OC3CC(=O)OC3C[C@@H](C)C[C@@]2(C)OC1C[C@@H]7C (stereo partly drawn) was read as BJeLR viability 95*.
Screening CCC(=O)N1CCC2(CC1)OCCS2 returned SSB-PriA inh -11.
Screening O=C(NCCCn1ccnc1)c1cc2n(n1)CCCO2 returned SSB-PriA inh 34*.
`Cc1c(C(=N)C(C#N)C#N)c(=N)oc2c1ccc1ccccc12` gave BJeLR viability 4, PrPC TRFRET -9, PfHsp40 yeast 0, SSB-PriA inh 70*, PrP UTR inh -32 and Yp Topo-I inh 1.
`CCOC(=O)CNC(=O)c1nnn2cc(-c3ccccc3OC)[nH]c(=O)c12` gave SSB-PriA inh -4.
`CC(C)C(=O)N1CCc2ccc(NC(=O)c3cccc(C(F)(F)F)c3)cc2C1` gave SSB-PriA inh -4.
COc1cc2cccc(OC)c(=O)c2c(OC)c1OC was read as BJeLR viability 4, PrPC TRFRET -6, PfHsp40 yeast -1, SSB-PriA inh 3, PrP UTR inh 13 and Yp Topo-I inh -2.
Screening CCOC(=O)c1cnc(Nc2nc3ccccc3o2)nc1CSc1nnc(C)s1 returned BJeLR viability 0, PrPC TRFRET 2, PfHsp40 yeast 0, SSB-PriA inh -1, PrP UTR inh -42 and Yp Topo-I inh -5.
